Data reported in PubChem BioAssay AID1159580 (chemical genetic matrix, 2015).
Where “and” joins values, the source holds several entries; their conditions need not be identical. Equal entries are not always repeated. In all, about 5,500 compounds went through this assay and about 2,000 (36%) were called active. Roughly 18% stayed inconclusive and do not appear here. Cut-off read from the data, not from the text of the source: active = normalized growth mostly below about 0.91 (no sharp cut-off); inconclusive = no clear call, values can overlap the other calls; inactive = mostly above about 0.92. This is one part of the list.

Experiment: chemical genetic growth profiling, strain panel (AID 1159580);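 note: tested at 20 µM; growth read once vehicle control cultures reached saturation at 30 °C; 1 = growth at the plate median or of vehicle wells; lower values mean less growth of the strain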
Settings: S. cerevisiae deletion strains, growth OD

Measured: normalized growth

CC(=O)OCC(=O)[C@@]1(O)CCC2C3CCC4=CC(=O)CC[C@]4(C)C3[C@@H](O)C[C@@]21C (stereo partly drawn)
inactive: locus YAL013W, strain DEP1, hits give low values 1.01 | locus YAL021C, strain ccr4, hits give low values 1.03 | locus YAL026C, strain drs2, hits give low values 1.02 | locus YAL030W, strain snc1, hits give low values 1.04 | locus YBL061C, strain skt5, hits give low values 1.03 | locus YBR009C, strain hhf1, hits give low values 0.99 | locus YBR021W, strain FUR4, hits give low values 0.999 | locus YBR023C, strain chs3, hits give low values 1.02 | locus YBR171W, strain sec66, hits give low values 1.04 | locus YBR229C, strain ROT2, hits give low values 1 | locus YBR231C, strain swc5, hits give low values 0.999 | locus YBR279W, strain paf1, hits give low values 1.01 | locus YCL011C, strain gbp2, hits give low values 1.01 | locus YCL016C, strain dcc1, hits give low values 1.04 | locus YCL029C, strain bik1, hits give low values 1 | locus YCL069W, strain vba3, hits give low values 1 | locus YCR088W, strain abp1, hits give low values 1.02 | locus YDL005C, strain med2, hits give low values 1.01 | locus YDL035C, strain GPR1, hits give low values 1.01 | locus YDL040C, strain nat1, hits give low values 1.01 | locus YDL074C, strain BRE1, hits give low values 1.01 | locus YDL101C, strain DUN1, hits give low values 1.01 | locus YDL134C, strain PPH21, hits give low values 1.01 | locus YDL185W, strain tfp1, hits give low values 1.01 | locus YDL192W, strain arf1, hits give low values 1 | locus YDR001C, strain nth1, hits give low values 1.01 | locus YDR069C, strain doa4, hits give low values 1.04 | locus YDR101C, strain arx1, hits give low values 0.994 | locus YDR137W, strain rgp1, hits give low values 1.05 | locus YDR150W, strain NUM1, hits give low values 1.01 | locus YDR159W, strain sac3, hits give low values 0.997 | locus YDR162C, strain NBP2, hits give low values 1.01 | locus YDR195W, strain ref2 1.02 | locus YDR297W, strain sur2, hits give low values 0.997 | locus YDR318W, strain mcm21, hits give low values 0.998 | locus YDR334W, strain swr1, hits give low values 1.01 | locus YDR335W, strain msn5, hits give low values 1.02 | locus YDR388W, hits give low values 1 | locus YDR392W, strain spt3, hits give low values 1.04 | locus YDR502C, strain sam2, hits give low values 0.996 | locus YEL003W, strain gim4, hits give low values 1.01 | locus YEL037C, strain rad23, hits give low values 1.02 | locus YEL061C, strain CIN8 (second series), hits give low values 1.01 | locus YEL061C, strain CIN8, hits give low values 1.01 | locus YER015W, strain faa2, hits give low values 1.01 | locus YER016W, strain bim1, hits give low values 1.05 | locus YER110C, hits give low values 0.998 | locus YER111C, strain swi4, hits give low values 1.01 | locus YER155C, strain BEM2 (second series), hits give low values 1.02 | locus YER155C, strain BEM2, hits give low values 1.01 | locus YER167W, strain BCK2, hits give low values 1.01 | locus YFR010W, strain ubp6, hits give low values 0.984 | locus YGL078C, strain dbp3, hits give low values 0.99 | locus YGL086W, strain mad1, hits give low values 1.01 | locus YGL167C, strain pmr1, hits give low values 1.02 | locus YGL173C, strain kem1, hits give low values 1.02 | locus YGL227W, strain vid30, hits give low values 1.01 | locus YGL240W, strain doc1, hits give low values 1 | locus YGL248W, strain PDE1, hits give low values 1 | locus YGL253W, strain hxk2, hits give low values 1.02 | locus YGR135W, strain pre9, hits give low values 0.986 | locus YGR252W, strain gcn5, hits give low values 0.947 | locus YHR013C, strain ard1, hits give low values 1.04 | locus YHR027C, strain rpn1, hits give low values 1.03 | locus YHR030C, strain SLT2, hits give low values 1.01 and 0.978 | locus YHR079C, strain IRE1 (second series), hits give low values 1 | locus YHR079C, strain IRE1, hits give low values 0.976 | locus YHR094C, strain hxt1, hits give low values 0.995 | locus YHR129C, strain ARP1, hits give low values 1.01 | locus YHR142W, strain chs7, hits give low values 1.03 | locus YHR200W, strain rpn10, hits give low values 1 | locus YIL066C, strain RNR3, hits give low values 1.01 | locus YIL073C, strain SPO22, hits give low values 1.04 | locus YIL125W, strain kgd1, hits give low values 0.996 | locus YIR030C, strain dcg1, hits give low values 1 | locus YJL092W, strain hpr5, hits give low values 1.02 | locus YJL095W, strain BCK1 (second series), hits give low values 1.03 | locus YJL095W, strain BCK1, hits give low values 1.01 and 0.971 | locus YJL115W, strain asf1, hits give low values 1.01 | locus YJL129C, strain trk1, hits give low values 1.04 | locus YJL134W, strain LCB3, hits give low values 1.01 | locus YJL154C, strain vps35, hits give low values 1.01 | locus YJL164C, strain tpk1, hits give low values 1.01 | locus YJL166W, strain qcr8, hits give low values 1.01 | locus YJL168C, strain set2, hits give low values 0.993 | locus YJL187C, strain SWE1 (second series), hits give low values 1 | locus YJL187C, strain SWE1, hits give low values 1.01 | locus YJR043C, strain POL32, hits give low values 1.02 | locus YJR066W, strain TOR1, hits give low values 0.931 | locus YKL009W, strain mrt4, hits give low values 1.01 | locus YKL068W, hits give low values 0.997 | locus YKL085W, strain MDH1 (second series), hits give low values 1 | locus YKL085W, strain MDH1, hits give low values 1 | locus YKL160W, strain elf1, hits give low values 1.04 | locus YKR001C, strain vps1, hits give low values 0.997 | locus YKR026C, strain gcn3, hits give low values 1 | locus YKR091W, strain srl3, hits give low values 1.01 | locus YLL001W, strain dnm1, hits give low values 1.01 | locus YLL026W, hits give low values 1.01 | locus YLL041C, strain sdh2, hits give low values 1.03 | locus YLR027C, strain aat2, hits give low values 1.02 | locus YLR039C, strain RIC1, hits give low values 1.02 | locus YLR058C, strain SHM2, hits give low values 0.996 | locus YLR102C, strain apc9, hits give low values 0.995 | locus YLR113W, strain HOG1, hits give low values 0.992 | locus YLR221C, strain rsa3, hits give low values 0.985 | locus YLR258W, strain gsy2, hits give low values 1.03 | locus YLR262C, strain YPT6 (second series), hits give low values 1 | locus YLR262C, strain YPT6, hits give low values 1.04 | locus YLR268W, strain sec22, hits give low values 0.998 | locus YLR320W, strain mms22, hits give low values 1 | locus YLR330W, strain CHS5, hits give low values 1.01 | locus YLR342W, strain FKS1 (second series), hits give low values 0.998 | locus YLR342W, strain FKS1, hits give low values 1.02 | locus YLR357W, strain rsc2, hits give low values 1.03 | locus YLR370C, strain arc18, hits give low values 1.02 | locus YLR371W, strain rom2, hits give low values 0.994 | locus YLR384C, strain iki3, hits give low values 1.02 | locus YLR418C, strain cdc73, hits give low values 0.994 | locus YML016C, strain PPZ1, hits give low values 1 | locus YML032C, strain rad52, hits give low values 1 | locus YML120C, strain ndi1, hits give low values 1 | locus YML124C, strain tub3, hits give low values 0.998 | locus YMR058W, strain fet3, hits give low values 1.03 | locus YMR078C, strain ctf18, hits give low values 1 | locus YMR125W, strain sto1, hits give low values 1.03 | locus YMR129W, hits give low values 1.02 | locus YMR205C, strain PFK2, hits give low values 1.03 | locus YMR223W, strain ubp8, hits give low values 0.98 | locus YMR231W, strain pep5, hits give low values 1.02 | locus YMR307W, strain GAS1, hits give low values 0.984 | locus YNL067W, strain RPL9B, hits give low values 1.01 | locus YNL071W, strain lat1, hits give low values 1 | locus YNL183C, strain NPR1, hits give low values 0.954 | locus YNL209W, strain ssb2, hits give low values 1.02 | locus YNL233W, strain BNI4, hits give low values 1 | locus YNL248C, strain rpa49, hits give low values 1.03 | locus YNL250W, strain rad50, hits give low values 0.982 | locus YNL271C, strain bni1, hits give low values 0.993 | locus YNL298W, strain CLA4, hits give low values 0.995 | locus YNL307C, strain MCK1, hits give low values 1 | locus YNL322C, strain KRE1 (second series), hits give low values 1.04 | locus YNR049C, strain mso1, hits give low values 1.02 | locus YNR052C, strain pop2, hits give low values 0.996 | locus YOL012C, strain htz1 0.732 | locus YOL147C, strain pex11, hits give low values 0.992 | locus YOR001W, strain rrp6, hits give low values 0.986 | locus YOR061W, strain CKA2, hits give low values 1.01 | locus YOR069W, strain VPS5, hits give low values 1.01 | locus YOR070C, strain gyp1, hits give low values 1.03 | locus YOR080W, strain dia2, hits give low values 1.02 | locus YOR083W, strain WHI5, hits give low values 1.05 | locus YOR106W, strain vam3, hits give low values 1.05 | locus YOR136W, strain idh2, hits give low values 0.994 | locus YOR144C, strain elg1, hits give low values 0.997 | locus YOR184W, strain ser1, hits give low values 1 | locus YOR231W, strain MKK1, hits give low values 0.992 | locus YOR265W, strain rbl2, hits give low values 1 | locus YOR270C, strain vph1, hits give low values 1.03 | locus YOR290C, strain snf2, hits give low values 1.06 | locus YOR316C, strain cot1, hits give low values 0.995 | locus YPL051W, strain arl3, hits give low values 1 | locus YPL055C, strain LGE1, hits give low values 1 | locus YPL078C, strain atp4, hits give low values 1.04 | locus YPL106C, strain sse1, hits give low values 1.04 | locus YPL240C, strain hsp82, hits give low values 1.01 | locus YPL241C, strain CIN2, hits give low values 1.01 | locus YPL256C, strain CLN2, hits give low values 0.968 | locus YPR119W, strain clb2, hits give low values 0.999 | locus YPR141C, strain kar3, hits give low values 1.01 | locus YPR163C, strain tif3, hits give low values 1 | locus YPR167C, strain met16, hits give low values 1 | strain wtn01, hits give low values 0.997
